Data published in the supplement of paper PMC11417369.
The full ranking holds about 25,000 sequences; the median of “ln(normalized median fluorescence intensity)” is about 6.7, and the highest 2% start at about 10. This is one part of a sample in which the highest values are shown more often than they occur.

system: PfHDP1 homeodomain (GST-tagged); experiment: gcPBM binding intensity (ln(normalized median fluorescence intensity)); higher = stronger DNA binding
Method in brief: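 Plasmodium falciparum DNA-binding domains carrying a GST tag were expressed in E. coli and applied for 1 h, at about 25 μg on average, to an Agilent 4 × 180k array. The array held primer-extended double-stranded 36-bp intergenic genomic probes together with negative controls, and binding took place in 1× PBS with 1% milk, 0.2 mg/ml BSA, 0.5% salmon testes DNA and 0.03% Triton X-100. An Alexa488 anti-GST antibody detected bound protein, and the array was scanned at 488 nm. Binding intensity is taken as the highest Masliner-normalised natural-log median intensity across replicate spots of either probe orientation.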

| Sequence | gcPBM binding intensity (ln) |
| --- | --- |
| AAATAAAATCATAATGTGCGCATATAAATTTGTAGG [GTGCAC_site9662] | 8.1 |
| ATATATATATATATATGTACTTATTTATCGTATTAT [XGTACX_site3520] | 9.59 |
| ATTTATTTATACAAAGTGCAATATTTTGTTAAAGTC [GTGCAC_site9618] | 8.15 |
| ATATATATTAATTTTGTGCACAAATGGAAATGTTTG [GTGCAC_site9971] | 10.9 |
| ATTTTTTAAAAAGTAACACACACTCTTATAAATAAC [CACACA_site7668] | 6.7 |
| AAAATATAATATAATGCACACATAAACAAAAAAAAA [CACACA_site8161] | 10.1 |
| TGTGCATAAATTTATGCACACATAAAAAAAAAAAAA [CACACA_site8954] | 11 |
| AAATATTACATACACGCACACATTAATATATTTAAA [CACACA_site2603] | 7.25 |
| TATAAAAATAATATTACACACATGTAAAATGGGGGT [CACACA_site9071] | 7.03 |
| GTATTATATTTCAACTGTACGTAAAACTATTAAAAT [XGTACX_site3679] | 6.55 |
| TTAATATATTATCTGGTGCATAAACACGTTATACCT | 10.6 |
| TATATATTTCAATAATGTACATATAATATATATATT [XGTACX_site4124] | 6.6 |
| ATATTAAAGCCTTTTTGTACATATAAATAAACATAG [XGTACX_site4667] | 6.66 |
| ATATATGTAACATATTGTACATATATGTATGTATGT [XGTACX_site3281] | 6.97 |
| AATGGGGAAGGTTCTACACACAACGCAAATGCCTTA [CACACA_site2758] | 6.41 |
| TTTGAAATAAATAATGCACACTCTACATATATACGT [CACACA_site2244] | 10.6 |
| AAATATCTACATATTTGTACATATTTATACATATTT [XGTACX_site6300] | 6.12 |
| ATGTCTAATTTTGATGCACACTTTTGTGCAATTAAA [CACACA_site5589] | 11 |
| TTATATATTTATAAATGTACGTATAAGAATTTAATT [XGTACX_site8541] | 6.68 |
| TTTTGTTTATGTGTGCATTATATTATATTTTTTATT [TGCATGCA_negctrl_site146] | 10.2 |

| Sequence | gcPBM binding intensity (ln) |
| --- | --- |
| ACCCATTGCTCACGTGCACACATAGAAAAATAATTC [CACACA_site4389] | 10.7 |
| ATATTTATATATTGCACACAAAAAAAAAAAAAAATC [CACACA_site1629] | 10.4 |
| TATGAATATTGCATGTGTACCTATTATCCTTTTAAA [XGTACX_site4311] | 6.95 |
| ATATATAAACTGAAGGGTACAATGAAAAAAGAACTT [XGTACX_site7219] | 6.81 |
| AAAAAAATGAAGAAATGTACAAATTTCATTAATTTT [XGTACX_site354] | 6.05 |
| TATAATTTAAAATACACACACATATATATAATATAT [CACACA_site2000] | 6.76 |
| TTTATTTATTTAATTACACACGAACATATAACCATT [CACACA_site7952] | 6.8 |
| AAAAAAAAAAGAAACACACACATATATATATATAAT [CACACA_site5052] | 6.7 |
| CCATATCTTTTTTGCACACACTACAATAAAACAAAA [CACACA_site4995] | 10.6 |
| AAATACTGTACAAAGGTGCATAAAAAGTGGGGCATA | 9.07 |
| ATATATATATATATAGTGCATAAAATAAGTTTCTAA | 9.54 |
| TTCATATATAATTGTACACACAAAAACGACATTGTG [CACACA_site2074] | 7.05 |
| ATAATAATATATATTACACACGCATCGTTCATTTAT [CACACA_site8752] | 7.06 |
| CACTAATATATATACAGTACATAATAAAGTATATAA [XGTACX_site6875] | 6.16 |
| ATATCTTATAATACGGTGCACTTGACATGAACAACT [GTGCAC_site9987] | 10.3 |
| TTTTGTACATCTTTTGCACACGTAATGTTATTATAA [CACACA_site1259] | 10.6 |
| CATTTGCACCCGCACACACACATAAAAAGAAAAATA [CACACA_site4350] | 10.7 |
| AACTTTTTTATATGCACACATAAACAAGGATATATA [CACACA_site2874] | 10.3 |
| ATATATATATATAAATGTACATTTTTCAATAGTTTT [XGTACX_site7449] | 8.98 |
| AAAAAAAAAAAAAACACACACATATAATATATTTAA [CACACA_site1337] | 6.35 |

| Sequence | gcPBM binding intensity (ln) |
| --- | --- |
| GTTAACAAATAATGCACACAAATGGATAAAATTATA [CACACA_site3725] | 9.97 |
| TTTCAAATGGAATGTGTGCACATAAATGTAAATAAA | 10.8 |
| ATATCAACTGAATTGTATAGGCGATAAAAGAAAAAA [CACACA_negctrl_site1334] | 6.58 |
| TATTATATATCAAAATGTACATTAATTTGAGTAATT [XGTACX_site5434] | 6.37 |
| ATTATCCATGCATTTACACACACACCCAAAAAAATT [CACACA_site4101] | 7.67 |
| GAATATAATCTGTATTGTACGAAAGTTGAACACTTG [XGTACX_site8895] | 6.3 |
| TCAATAAATATACATACATGCATACATACATACATA [TGCATGCA_site197] | 6.53 |
| TGTGTATTTATAAATACACACCAAATGTTAATATAT [CACACA_site6904] | 6.9 |
| GCACATATGAATATAATACACACTTGTATTATTAAT [CACACA_site1841] | 6.59 |
| ATTATATATAAGAAGAGTACTGAATATGTGCAATAT [XGTACX_site4471] | 11.2 |
| ATATATATATATGTACACATATATGTGTTTGTTTTT [GTGCAC_negctrl_site5] | 8.99 |
| TATTCAGGTCCAATGGTGCAATATATTTTTGTAATA [GTGCAC_site9607] | 10.6 |
| AAAAAAAAAAAATGCACACATATATTTCCATATACA [CACACA_site1471] | 9.96 |
| TTTTTTTTTAAAGAAAATAAAAATATGTACTTGACA [CACACA_negctrl_site1113] | 6.05 |
| AATATAATATAATGCACACATAAACAAAAAAAAAAT [CACACA_site1304] | 10.5 |
| ATTTAATACAAATACACACACAAATATGTACCTATA [CACACA_site7718] | 7.02 |
| AATATACAAAATAAATAAAATATATATATATATATA [CACACA_negctrl_site216] | 9.24 |
| TTTATATTTTTTTTTGCACACTTTAAAAAAATATAT [CACACA_site1146] | 9.29 |
